Assay results taken from the supplement of paper PMC11417369.
± gives the standard deviation of the averaged measurements. Whole data set: some 25,000 sequences, median “ln(normalized median fluorescence intensity)” near 8.9, cut for the highest 2% near 10. The sample holds the highest values, similar sequences and a random draw of the others, so the mix is not that of the screen.

The sequences below were run on PfAP2-LT AP2 domain (GST-tagged) (assay: gcPBM binding intensity (ln(normalized median fluorescence intensity)); higher = stronger DNA binding).
Method in brief: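 An Agilent 4 × 180k array carrying primer-extended double-stranded 36-bp intergenic genomic probes and negative controls received GST-tagged P. falciparum DNA-binding domains expressed in E. coli, about 25 μg on average, for 1 h. The binding buffer contained 1× PBS, 1% milk, 0.2 mg/ml BSA, 0.5% salmon testes DNA and 0.03% Triton X-100. Binding intensity is the top Masliner-normalised natural-log median intensity across replicate spots of either probe orientation, read after Alexa488 anti-GST antibody staining and a 488 nm scan.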

| Sequence | gcPBM binding intensity (ln) |
| --- | --- |
| AAAAAAAAAAAAAACACACACATATATATATATATA [CACACA_site1891] | 10.1 ± 0.37 |
| GTAAATACACATATGTGTACATATATATATATATAT [XGTACX_site3696] | 9.67 ± 0.31 |
| ATTATGTGCCAATACACACACACATCTATATTTATA [CACACA_site6359] | 9.67 ± 0.18 |
| TGCCCTTTGGTTATAACACACATGCACACGTAAATA [CACACA_site7750] | 9.4 ± 0.23 |
| TTATTATTCCCTCATTTTGTTACCATTATTTCAATT [CACACA_negctrl_site1023] | 8.88 ± 0.54 |
| TTTATTTATTAATACACACACACACCCCCACAAAAT [CACACA_site240] | 10.1 ± 0.22 |
| ACATCAAGCAGACACACACACACACGCACACGCACA [CACACA_site6309] | 10.4 ± 0.17 |
| ATATATATATATATATAATATATAATATATATATAT [CACACA_negctrl_site96] | 9.01 ± 0.11 |
| TTTTTTAAAATATGGACACACATATATATATCTGTA [CACACA_site5535] | 8.88 ± 0.38 |
| TTATGATCATTTATATGTACACATAATTTTTGTGCT [XGTACX_site5568] | 9.03 ± 0.44 |
| TTTATTAATAAACACACACACACACCCAAAATAAAA [CACACA_site7966] | 10.2 ± 0.18 |
| ATTTTAACCAATTATTGTACTTGGTTATTCTTTTTT [XGTACX_site7453] | 8.94 ± 0.45 |
| TATACATACACATACACACATACACCCATACACATA [CACACA_site1746] | 9.69 ± 0.33 |
| TACATATGAAAATACACACATACATACATATATATA [CACACA_site1673] | 9.21 ± 0.34 |
| AAATAGGGAATTTATGCACACAGTTAAGGGGGAAAA [CACACA_site2071] | 9.28 ± 0.26 |
| AAAAAAAAAAGAATAGCACACACACCGATATAAATA [CACACA_site8111] | 9.71 ± 0.37 |
| AAAATTTAATATAATGCACACATAAAAAAAAAATCA [CACACA_site7882] | 8.87 ± 0.42 |
| TAGTATAATATGAACACACACACACCGACAAAAAAA [CACACA_site5151] | 9.96 ± 0.2 |
| ATAGTTACACGCCAAAAAAAAAAAAAAAAAAAAAAA [CACACA_negctrl_site1133] | 8.21 ± 0.42 |
| CGCATACACGGACACACACACACATATATATATATA [CACACA_site4520] | 10.23 ± 0.071 |
| TTAGGCAAGGCGGGGGGTACGTTTTTATATAATTAT [XGTACX_site8029] | 10.2 ± 0.14 |
| ATCAAATAGAGACACACACACCTAAACATAAAAGAA [CACACA_site7321] | 9.78 ± 0.48 |
| CACAGACACCCATACACACACATACCCATATATATA [CACACA_site5023] | 9.56 ± 0.34 |

| Sequence | gcPBM binding intensity (ln) |
| --- | --- |
| TTAAATGGAAAAATATGTACATATATATATATATTT [XGTACX_site2286] | 8.84 ± 0.35 |
| AATATAAGAAAAATAACACACACATAAACATATATA [CACACA_site8899] | 9.54 ± 0.35 |
| TGTAATAAATAGTACACACACACATATTTATATATC [CACACA_site6770] | 9.72 ± 0.23 |
| AAATTCCACCAACACACACACATATAAATAAATAAA [CACACA_site1233] | 9.86 ± 0.42 |
| TATATTTGGAAAACATGTACATATAACAATATGTAA [XGTACX_site324] | 8.71 ± 0.34 |
| AAAAAAAAAAAAAATATATATATATATATATATATA [CACACA_negctrl_site540] | 10.1 ± 0.25 |
| TTTAATCATATGTTATATAATAAGCCCCCCCCCCAA [CACACA_negctrl_site486] | 10.2 ± 0.17 |
| TCTCATAGTAGACACACACACACACGCACATATATA [CACACA_site6916] | 10.1 ± 0.31 |
| AATCTGATTTGTATATGTACACAAATATTTTTATTT [XGTACX_site5295] | 8.99 ± 0.53 |
| ATTAAACCGTGGGAGCACACACACACACACACACAT [TGCATGCA_negctrl_site72] | 10.6 ± 0.4 |
| AGCACCCACCAACACACACACACACCCACCCACCCA [CACACA_site8011] | 10.3 ± 0.11 |
| GGAAAAAAATATAAAAGTACTTTTTATTTATTTTAT [XGTACX_site7418] | 8.4 ± 0.51 |
| TTTTGGTATACGTAATTATATAATATGTTAATCAAT [CACACA_negctrl_site645] | 8.61 ± 0.36 |
| ACTATATTTCTATAATGTACAAAAATAAATCATATG [XGTACX_site3337] | 8.64 ± 0.39 |
| AATAATTGTTAAAGCTGTACAATACTTATATAAGAA [XGTACX_site5729] | 8.77 ± 0.45 |
| GTTAATTTTTGTATAGTGCAAAAATATAATAGTATG | 8.64 ± 0.48 |
| AATAGAACAAATAAAACACACACATATATATATATA [CACACA_site8893] | 9.76 ± 0.37 |
| CGCGCACACGGACACACACACACACGGATATAAATA [CACACA_site7102] | 10 ± 0.4 |
| AAATATTATGTGGCAAGTACATAAAGAAAATGCTTA [XGTACX_site3356] | 8.89 ± 0.56 |
| ATTCTACACAGACATACACACATATATATATATATA [CACACA_site5826] | 9.835 ± 0.078 |
| CACAGACACGGACACACACACACACCGATATATATA [CACACA_site4353] | 9.88 ± 0.24 |
| TATATATAGAAACACACACACAAAAAAAAAAAAAAA [CACACA_site1506] | 9.15 ± 0.46 |
| TTTATTTATTAATACACACACACACCCAGACAAAAT [CACACA_site4292] | 10 ± 0.099 |

| Sequence | gcPBM binding intensity (ln) |
| --- | --- |
| TAAATTAAAAGACACACACACAAAAAAAAAAAAAAA [CACACA_site7131] | 9.4 ± 0.44 |
| TAAATAAAAAAACACACACACATATATATATATATA [CACACA_site2269] | 10.2 ± 0.36 |
| AATAATAATTTAAAAAGTACATTCTAATAAACACGT [XGTACX_site1444] | 8.78 ± 0.52 |
| TAAGTTTGTCAATCAACACACACCTATTTATTATAT [CACACA_site3919] | 9.11 ± 0.35 |
| TTTTCTAAATTAATAATACACACTTGCTAAAATCAT [CACACA_site3207] | 8.47 ± 0.46 |
| TGTGTATAAATATACACACACATATAAATATTTTAA [CACACA_site7005] | 9.09 ± 0.35 |
| TATTTTTTTGTGTTTGGTACACACGTTATAAAAAAT [XGTACX_site2655] | 8.8 ± 0.36 |
| AATGTGCAAACAAACTGTACTTTTTTTTTTTTTTTT [XGTACX_site928] | 8.86 ± 0.26 |
| GATAATTATGGACACACACACACACCCACAACTAAA [CACACA_site8824] | 10.2 ± 0.35 |
| TTTGAATACTGAATGGTGCAAATTGTTCTCCCCATG | 8.67 ± 0.57 |
| TTCTTTTTTCTTTATGGTACGTGTAATATATATCAA [XGTACX_site7960] | 8.82 ± 0.45 |
| TAAAATATATATATGTGTACATAACATATAATTTTT [XGTACX_site1725] | 8.6 ± 0.46 |
| TACAGACTAAAATACACACACACACGCACATATATA [CACACA_site7875] | 10.2 ± 0.18 |
| TGTGAATATATCTTTAAAAAGGATAAATAATAATTT [CACACA_negctrl_site507] | 8.47 ± 0.52 |
| TAATTTTTCCAACTTTGTACAGATATATTAATAAAA [XGTACX_site7856] | 8.13 ± 0.35 |
| CAATAATATATATATTGTACATTTTTTTTTATTATT [XGTACX_site3149] | 8.7 ± 0.38 |
| TACACAAACAGACACACACACACACGCGCACAAAAA [CACACA_site7192] | 10.06 ± 0.042 |
| AAAAAATACAAACACACACACACACCCATATATATA [CACACA_site3560] | 10.21 ± 0.057 |
| ATAATTATATTTAGTGGTACTACTTTTGATAATTAG [XGTACX_site6562] | 8.63 ± 0.42 |
| AAAAAAAAAAAAAAAACACACATACACCCAGACACA [CACACA_site5807] | 9.71 ± 0.18 |
| TACAGAATTGTATATAGTACATAAAACAATATATAT [XGTACX_site7275] | 8.88 ± 0.4 |
| ATATATATATATGTTAGTACTTATATTGAAATGGTA [XGTACX_site1406] | 9.05 ± 0.042 |
| TATAAAAATTAATATTGTACGTTTTATGAAAATAAA [XGTACX_site8237] | 8.21 ± 0.47 |

| Sequence | gcPBM binding intensity (ln) |
| --- | --- |
| ACACATATATATATATATATATATATATATATATAT [CACACA_negctrl_site1766] | 9.935 ± 0.035 |
| ATATATATATATATATGTACACACATCAATCATATT [XGTACX_site4005] | 9.96 ± 0.33 |
| ATTCTACACGCACATACACACATATAAATATAAATA [CACACA_site7582] | 9.24 ± 0.35 |
| ATTTCTCTATCGTAATGTACATAAAAAATGAAAAAA [XGTACX_site1201] | 8.51 ± 0.51 |
| CATCCGTTGATATATGCATGCATATTGTTATTACCA [TGCATGCA_site868] | 9.11 ± 0.36 |
| TTTAAATACAGACATACACACATACACCCACATATA [CACACA_site8078] | 9.61 ± 0.15 |
| CTCTTGTCATTTTGCACACACACATGGATAGGTTAT [CACACA_site5655] | 9.81 ± 0.33 |
| TACACCCATAGACACACACACACGCATAAAAAAAAA [CACACA_site8428] | 9.95 ± 0.55 |
| TTTAATTTGTTATACACACACAAAAAAAATTATAAA [CACACA_site3937] | 8.93 ± 0.46 |
| TACACCCACCAACACACACACACACTAATAAAAAAA [CACACA_site8060] | 10.1 ± 0.44 |
| TTTTGGTGGGTTACAAGTACTCAAAATGGATTGTTA [XGTACX_site1951] | 8.56 ± 0.38 |
| CACAAAAAAAATTATACACACACACCCATATATATA [CACACA_site8255] | 9.82 ± 0.11 |
| CGCGCACCCAGACACACACACACACCCATATATATA [CACACA_site2203] | 9.96 ± 0.25 |
| GGGCATATAATATAAAGTACAGGACTATAAAAATAT [XGTACX_site4481] | 8.86 ± 0.59 |
| ACAAGAACAGAACGTACACACACATATATATATATA [CACACA_site9143] | 10.175 ± 0.0071 |
| TTCCCCCCCAGACACACACACACATACATACCACAT [CACACA_site2305] | 11.1 ± 0.77 |
| TGTTATTCTGCATATACACACAAATAACAATTTAAA [CACACA_site6943] | 8.67 ± 0.38 |
| AATGGGTAAACATACACACACACATCTATATTTATA [CACACA_site7025] | 9.78 ± 0.4 |
| AAAAAAAAAAAAAAATGTACATATATAATATTTATA [XGTACX_site5117] | 8.54 ± 0.57 |
| TACGTAAAAATAGGACGTACTTATTTAGAAACCATA [XGTACX_site2498] | 8.72 ± 0.49 |
